{"source": "PubChem BioAssay (NCATS)", "note": "Records with an inconclusive call do not appear. A number with no mark means an inactive call. The source made the active and inactive calls. Calls follow the shape of the dose curve; as a rule, active = well fitted cell-killing curve with a large enough effect; inconclusive = small, poorly fitted or top-dose-only effect, or effect the other way; inactive = no such curve, though single readings can be large or run the other way. Potency is read from the fitted curve at half-maximal effect."}
{"assay": "Quantitative High-Throughput drug screen in 47 multiple myeloma cell lines against the NCATS MIPE library collection: ARP1_JJKsccF8 cell viability assay (AID 1918928; also: nearly all actives have a fitted effect of over 40% in size)", "conditions": "ARP1 myeloma cells viability, CellTiter-Glo ATP, 48 h; series mostly up to 45.8 µM; viability: at the top concentration", "from_the_text": "PI: Beverly A. Mock Ph.D.\nLaboratory of Cancer Biology and Genetics,\nCenter for Cancer Research, National Cancer Institute,\nNational Institute of Health, Bethesda, Maryland\nDrug resistance and disease progression are common in multiple myeloma (MM) patients, underscoring the need for new therapeutic combinations. […] We hypothesized that effective combinations would reduce MYC expression and enhance p16 activity. […] These preclinical data identify potentially useful drug combinations for evaluation in drug-resistant MM and reveal potential mechanisms of combined drug sensitivity.\nDescribed herein is the primary MIPE qHTS used to cherrypick compounds. Validated compounds were then further tested for potential synergistic activiy.\n[1] Peat TJ, Gaikwad SM, Dubois W, Gyabaah-Kessie N, Zhang S, Gorjifard S, Phyo Z, Andres M, Hughitt VK, Simpson RM, Miller MA, Girvin AT, Taylor A, Williams D, D'Antonio N, Zhang Y, Rajagopalan A, Flietner E, Wilson K, Zhang X, Shinn P, Klumpp-Thomas C, McKnight C, Itkin Z, Chen L, Kazandijian D, Zhang J, Michalowski AM, Simmons JK, Keats J, Thomas CJ, Mock BA. Drug combinations identified by high-throughput screening promote cell cycle transition and upregulate Smad pathways in myeloma. Cancer Lett. 2023 Aug 1;568:216284. doi: 10.1016/j.canlet.2023.216284. Epub 2023 Jun 24. PMID: 37356470; PMCID: PMC10408729.\nSEQUENCE No. (e.g., 1, 2, 3, etc.); […] (e.g., Cells, Incubation, Reagent, etc.); VALUE and DESCRIPTION.\n1; Cells; 5 uL; white, solid bottom 1536-well Greiner assay plate.\n2; Compounds; 23 nL; Kalypsis pin tool (Wako USA) equipped with a 1536-well pin head to transfer to the assay plates.\n3; Incubation; 48 hours; 37C incubation.\n4; Reagent;5uL; CellTiter Glo (Promega).\n5; Detector; 425V; Luminescence; Viewlux PerkinElmer.\nNOTES (numbers refer to Sequence numbers above)\n1. The cell-based screening methods employed in this study were like those previously published. Briefly, the corresponding myeloma cell lines were screened in 1,536-well plates with 500 cells, 5-uL per well for inhibition of cell viability (assessed by measuring ATP levels with CellTiterGlo).\n2. NCATS MIPE 4.0 library of approved and investigational drugs were added using the Kalypsis pin tool. Wells treated with DMSO only for 100% viability and media only cells for 0% viability were used as controls.\n3. The assay plates were covered and incubated for 48 hours in a 37C, 5% CO2 incubator with controlled humidity.\n4. After 48 hours, CellTilter-GloTM luminescent substrate mix (Promega) reagent was added to the assay plate and plates we incubated for 5 min at room temperature.\n5. Signal was measured as median relative luminescence units on a ViewLux (PerkinElmer) multiplate reader.\n[1] Heske CM, Davis MI, Baumgart JT, Wilson K, Gormally MV, Chen L, Zhang X, Ceribelli M, Duveau DY, Guha R, Ferrer M, Arnaldez FI, Ji J, Tran HL, Zhang Y, Mendoza A, Helman LJ, Thomas CJ. Matrix Screen Identifies Synergistic Combination of PARP Inhibitors and Nicotinamide Phosphoribosyltransferase (NAMPT) Inhibitors in Ewing Sarcoma. Clin Cancer Res. 2017 Dec 1;23(23):7301-7311. doi: 10.1158/1078-0432.CCR-17-1121. Epub 2017 Sep 12. PMID: 28899971; PMCID: PMC6636827.", "units": {"viability": "%"}}
{"smiles": "C[C@@H]1[C@H](O)[C@@H](C)C=CC=CCCC=CC=CC=CC=C[C@H](O[C@H]2O[C@@H](C)[C@H](O)[C@@H](N)[C@@H]2O)CC2O[C@](O)(C[C@@H](O)[C@H](O)CC[C@@H](O)C[C@@H](O)C[C@@H](O)CC(=O)O[C@H]1C)C[C@H](O)[C@H]2C(=O)O", "viability": 108}
{"smiles": "Oc1ccc2c3c1O[C@H]1c4[nH]c5c(c4C[C@@]4(O)[C@@H](C2)N(CC2CC2)CC[C@]314)C[C@@]1(O)[C@H]2Cc3ccc(O)c4c3[C@@]1(CCN2CC1CC1)[C@H]5O4", "viability": 127}
{"smiles": "COC(=O)[C@@H](N)CCCN=C(N)N[N+](=O)[O-]", "viability": 116}
{"smiles": "COc1cccc2c1[C@]13CCN(CC4CC4)[C@H](C2)[C@]1(OC)CCC(=O)C3", "viability": 114}
{"smiles": "C#CC1(O)CCC2C3CCC4=CC(=O)CCC4(C)C3CCC21C", "note": "(stereo not given)", "viability": 108}
{"smiles": "CC=C(C)C(=O)O[C@H]1C(C)=C2[C@@H]3OC(=O)[C@@](C)(O)[C@@]3(O)[C@@H](OC(=O)CCC)C[C@](C)(OC(C)=O)[C@@H]2[C@@H]1OC(=O)CCCCCCC", "Potency": "0.0296 µM (active)"}
{"smiles": "COc1ccc2c(c1)[C@]13CCCCC1C(C2)N(C)CC3", "note": "(stereo not given in full)", "viability": 108}
{"smiles": "CCOP(=O)(OCC)C(C)NC(=O)N(CCCl)N=O", "note": "(stereo not given)", "viability": 98.8}
{"smiles": "Cc1nc(-c2ccc(-c3ccc(C(=O)N4CCc5cc6c(cc54)C4(CCN(C)CC4)CO6)cc3)c(C)c2)no1", "viability": 116}
{"smiles": "Cc1ccccc1-n1c(Cn2cnc3c(N)ncnc32)nc2cccc(C)c2c1=O", "Potency": "0.132 µM (active)"}
{"smiles": "CC[C@@H](C(N)=O)N1CCCC1=O", "viability": 89.4}
{"smiles": "CC(C)(O)C=CC(=O)[C@](C)(O)[C@H]1[C@H](O)C[C@]2(C)[C@@H]3CC=C4[C@@H](C=C(O)C(=O)C4(C)C)[C@]3(C)C(=O)C[C@@]12C", "Potency": "0.0662 µM (active)"}
{"smiles": "CC[C@@]1(O)C(=O)OCc2c1cc1n(c2=O)Cc2cc3ccccc3nc2-1", "Potency": "0.118 µM (active)"}
{"smiles": "O=C(O)CNC(=O)c1c(O)c2ccccc2n(Cc2ccccc2)c1=O", "viability": 100}
{"smiles": "COc1cc([C@@H]2c3cc4c(cc3[C@@H](O)C3COC(=O)C32)OCO4)cc(OC)c1O", "note": "(stereo not given in full)", "Potency": "0.0209 µM (active)"}
{"smiles": "CCOC(=O)Nc1ccc(NCc2ccc(F)cc2)cc1N", "viability": 111}
{"smiles": "CC1=NN=C(c2ccc(N)cc2)c2cc3c(cc2C1)OCO3", "viability": 103}
{"smiles": "CC(C)N(CCNC(=O)CN1CCCC1=O)C(C)C", "viability": 108}
{"smiles": "C[C@@H]1O[C@@H](O[C@@H]2C=C3CC[C@@H]4[C@@H](CC[C@]5(C)[C@H](c6ccc(=O)oc6)CC[C@@]45O)[C@@]3(C)CC2)[C@H](O)[C@H](O)[C@H]1O", "Potency": "0.0209 µM (active)"}
{"smiles": "C[C@]12CC[C@H](O)CC1=CC[C@H]1[C@H]3CCC(=O)[C@@]3(C)CC[C@@H]12", "viability": 101}
{"smiles": "CC(=O)O[C@@]12CO[C@H]1C[C@H](O)[C@@]1(C)C(=O)[C@H](O)C3=C(C)[C@@H](O)C[C@@](O)([C@@H](OC(=O)c4ccccc4)[C@@H]21)C3(C)C", "Potency": "2.64 µM (active)"}
{"smiles": "CC[C@@H]1[C@@H](C)O[C@@](O)([C@@H](C)[C@H](O)[C@H](C)[C@H]2OC(=O)C=CC=C[C@@H](C)[C@@H]([C@@H](C)[C@@H](O)[C@H](C)[C@@]3(O)C[C@H](O[C@H]4C[C@H](O)[C@H](O)[C@H](C)O4)[C@H](CC)[C@@H](C)O3)OC(=O)C=CC=C[C@@H]2C)C[C@H]1O[C@H]1C[C@H](O)[C@H](O)[C@H](C)O1", "Potency": "0.372 µM (active)"}
{"smiles": "C[C@H]1CCCC=CC2C[C@H](O)C[C@@H]2[C@H](O)C=CC(=O)O1", "note": "(stereo not given in full)", "viability": 6.3}
{"smiles": "Cc1ccccc1-n1c(Cn2ncc3c(N)ncnc32)nc2cccc(C)c2c1=O", "Potency": "4.69 µM (active)"}
{"smiles": "Cc1[nH]nc2ccc(-c3cncc(OC[C@@H](N)Cc4c[nH]c5ccccc45)c3)cc12", "Potency": "3.32 µM (active)"}
{"smiles": "CC(N[C@H]1C[C@H]1c1ccccc1)c1ccc2c(c1)OCCO2", "note": "(stereo not given in full)", "Potency": "8.33 µM (active)"}
{"smiles": "CC(=CCCC1=CCC(C2=CC(=O)OC2O)OC1O)CCC1=C(C)CCCC1(C)C", "note": "(stereo not given)", "viability": 70.1}
{"smiles": "C1=C2CCCN[C@H]2[C@@H]2C[C@H]1[C@@H]1CCCCN1C2", "viability": 113}
{"smiles": "COc1ccc(C(=O)c2c(C)n(CCN3CCOCC3)c3cc(I)ccc23)cc1", "Potency": "23.5 µM (active)"}
{"smiles": "C[C@@H]1CC[C@@]2(OC1)O[C@H]1C[C@H]3[C@@H]4CC=C5C[C@@H](O[C@@H]6O[C@H](CO)[C@@H](O[C@@H]7O[C@@H](C)[C@H](O)[C@@H](O)[C@@H]7O)[C@H](O)[C@@H]6O[C@@H]6O[C@@H](C)[C@H](O)[C@@H](O)[C@@H]6O)CC[C@]5(C)[C@@H]4CC[C@]3(C)[C@@H]1[C@H]2C", "Potency": "3.32 µM (active)"}
{"smiles": "CCCCCC[C@H]1C(=O)O[C@H](C)[C@H](NC(=O)c2cccc(NC=O)c2O)C(=O)O[C@@H](C)[C@@H]1OC(=O)CC(C)C", "Potency": "0.0418 µM (active)"}
{"smiles": "NC1=NC(=O)N2CC12", "note": "(stereo not given)", "viability": 94.9}
{"smiles": "CC(C)(C)[C@]1(O)C[C@@H]2OC(=O)C[C@@]23C(=O)O[C@@H]2OC(=O)[C@H](O)C213", "note": "(stereo not given in full)", "viability": 91.1}
{"smiles": "CSCC[C@@H](NC(=O)[C@@H](Cc1ccccc1)NC(=O)CNC(=O)CNC(=O)[C@@H](N)Cc1ccc(O)cc1)C(=O)O", "viability": 109}
{"smiles": "C[C@@H]1CC[C@H]2[C@@H](C)C(=O)O[C@@H]3O[C@@]4(C)CC[C@H]1[C@]32OO4", "Potency": "0.332 µM (active)"}
{"smiles": "Cc1c(C(=O)Nc2cccc(C(F)(F)F)c2)cc(-c2ccccc2)n1CCCN1CCOCC1", "Potency": "20.9 µM (active)"}
{"smiles": "O=[N+]([O-])c1ncc[nH]1", "viability": 103}
{"smiles": "CC1=C(O)C(=O)C=C2C1=CC=C1[C@@]2(C)CC[C@@]2(C)[C@@H]3C[C@](C)(C(=O)O)CC[C@]3(C)CC[C@]12C", "Potency": "0.743 µM (active)"}
{"smiles": "CC(C)(O)C(=O)Nc1ccc([N+](=O)[O-])c(C(F)(F)F)c1", "viability": 80.2}
{"smiles": "CN1[C@H]2CC(O)C[C@H]1[C@H]1O[C@H]12", "note": "(stereo not given in full)", "Potency": "20.9 µM (active)"}
